Screen size: about 65,000 compounds; about 2,100 (3.2%) showed an effect of 50% or more. The median lay at about -52%. For the sample, strong results were picked, then their nearest neighbours and some compounds at random.

This test concerns Plasmodium falciparum. In words: Screen against P. falciparum Asexual Blood Stage (ABS), at 5uM. The test is classed as functional, Dd2. The conditions noted are these: tested at 5 uM.
As to `c1ccc(CCN2CCCC(Cn3ccnc3)C2)cc1` (configuration not stated), the INHIBITION worked out at 64.5%. `COc1ccsc1C(=O)NC1CCN(c2cccc(F)c2)CC1`: the INHIBITION was 27.7%. On to `CSc1ccc(CN2CCCC3(CNC(=O)c4ccccc4O3)C2)cc1` (configuration not stated), for which the INHIBITION was -85.7%. As for `CC1c2ncc(Cn3cccn3)n2CCN1Cc1ccccn1` (configuration not stated), the INHIBITION is -88.5%. Regarding `CC(=O)N(Cc1ncc(C(C)C)o1)C1CCN(CC2CCC2)C1` (configuration not stated), the INHIBITION is reported as -113%. Turning to `COc1c(CNC2CCOc3ccccc32)c(C(C)C)nn1C` (configuration not stated), the INHIBITION is given as -20.7%.

For `NC(=O)C1CCCN1Cc1cccc(NC(=O)c2cc(Cl)cc(Cl)c2)c1` (configuration not stated), the INHIBITION is listed as -51%. Regarding `Cc1cc(C)n(CC(C)NCCN2CCc3ccccc32)n1` (configuration not stated), the INHIBITION is 54.7%. For the molecule `CN(Cc1cccc(CCN)c1)Cc1cccc2ncccc12`, the INHIBITION turned out to be 60.4%.

`CSCC(=O)N(C)Cc1noc(-c2ccccc2)n1`: the INHIBITION is on record as -229%. Regarding `CC(NC(=O)NCCCn1cncn1)c1ccncc1` (configuration not stated), the INHIBITION is on record as -85.1%. Turning to `CN1CCN(C(=O)[C@H]2CC[C@@H]3[C@@H](CCN3Cc3ccsc3)O2)CC1`, the INHIBITION was -1.36%. Regarding `CCNC(=O)[C@@H]1C[C@H](N)CN1c1cc(C(F)(F)F)nc(N2CCCC2)n1`, the INHIBITION is 54.7%. Regarding `CC(C)C(NCc1ccc(Cn2cncn2)cc1)c1ccc(F)cn1` (configuration not stated), the INHIBITION is recorded as -59.5%.

Take `CC(C)C(=O)N1CCC2(CCN2CC2CC2)C1` (configuration not stated): the INHIBITION is given as -74.5%. As for `CN(C)CCCn1ccc(-c2cccc(-c3ccccn3)c2)n1`, the INHIBITION is listed as 61%. Turning to `CN1CCc2nc(C3CCN(C(=O)CCC4CCCC4)CC3)ncc2C1`, the INHIBITION was -37.6%. Regarding `CSCC(C)N(C)C(=O)c1nn(-c2ccc(F)cc2C)cc1O` (configuration not stated), the INHIBITION is -118%. With `Cc1c(C)n(Cc2ccncc2)c2nc3c(c(N)c12)CCCC3`, the INHIBITION is -12.1%. Take `CC(C)Oc1cc(N2C[C@H](C3CC3)[C@@H](N)C2)nc(N)n1`: the INHIBITION is reported as -211%.

In the case of `Cc1cccc(CNC(C)c2ccc(OCC(=O)NC3CC3)cc2)c1` (configuration not stated), the INHIBITION is given as -21%. As for `Cc1cccc(CN(Cc2ccccn2)S(=O)(=O)N(C)C)c1`, the INHIBITION was -25.3%. Turning to `O=C1NCC2(CCCN(Cc3ccccc3OCCO)C2)O1` (configuration not stated), the INHIBITION was -55.2%. For `Cc1cc(CNC(=O)NC(C)(CO)C2CC2)c(C)s1` (configuration not stated), the INHIBITION came to -55.5%. For `COc1ncc(CN2C[C@@H]3C[C@@H](O)CN3C[C@@H]2Cc2ccccc2)cn1`, the INHIBITION is -117%.

For the molecule `Cc1sc2ncnc(N3CCC(N(C)Cc4cnn(C)c4)CC3)c2c1C`, the INHIBITION is reported as 23.5%. `c1ncn(CC2CCCN(Cc3cn4ccsc4n3)C2)n1` (configuration not stated): the INHIBITION was -48.4%.

For `CN1CCCC(c2nccnc2-c2cccc(C(F)(F)F)c2)C1` (configuration not stated), the INHIBITION stood at 68.7%.

With `CC(=O)N(Cc1noc(C)n1)C1CCN(Cc2cnc(C)s2)C1` (configuration not stated), the INHIBITION is reported as -55.6%. The value for `CCNC(=O)[C@@H]1C[C@@H](N)CN1Cc1ccc(-c2ccccc2C#N)o1` was -71.4%. On to `COCCNC(=O)Nc1cccc2c1CCN(S(C)(=O)=O)C2`, for which the INHIBITION was found to be -3.2%. Regarding `CCOCCCNC(=O)c1ccccc1S(C)(=O)=O`, the INHIBITION is given as -120%. The value for `NC(=O)c1cc(C2CCCN(CCOc3ccc(F)cc3)C2)n[nH]1` (configuration not stated) was 52.4%; that for `COc1ccc2c(c1)C(=O)NC1(CC2)CCN(Cc2ccc(F)cc2)C1` (configuration not stated) was 66.7%; that for `Cc1nnc2n1CCN(CCS(=O)(=O)c1ccc(Cl)cc1)C2` was -194%. With `O=C(c1ccco1)N1CCO[C@@H]2CN(CC3CC3)CC[C@@H]2C1`, the INHIBITION was -65.2%. Regarding `Cc1ccc(CN2Cc3nnn(C)c3C(COCc3ccccc3)C2)s1` (configuration not stated), the INHIBITION was -43.4%. With `O=C(NCc1nn(-c2ccccc2)c2c1CCC2)C1CC1`, the INHIBITION was -137%.

On to `CCCn1ncc(-c2ccnc(NC3CC(C)(C)NC(C)(C)C3)n2)c1C`, for which the INHIBITION was determined as 67.2%.

`CN(CCc1ccccc1)Cc1c(C2CCOCC2)[nH]c2ncccc12`: the INHIBITION is reported as -22.4%. In the case of `CC(C)COCCNC1CCN(c2ccccn2)CC1`, the INHIBITION worked out at 61.2%. For the molecule `Cc1nc(NCCCn2cccn2)c2c(n1)c(C)nn2C`, the INHIBITION was found to be -54.6%. Regarding `CN(C(=O)C1CCN(Cc2cnc3ccccn23)CC1)c1ccccc1`, the INHIBITION is given as 10%. Take `CC(C1CCN(Cc2cccc(OC(F)F)c2)CC1)N1CCOCC1` (configuration not stated): the INHIBITION is 68.3%. The value for `Cc1cc(C)n(CC2CCCN2C(=O)c2ccc3[nH]cnc3c2)n1` (configuration not stated) was -163%; that for `COCCN1CCCC2(CCN(c3ccsc3)C2=O)C1` (configuration not stated) was 16%; that for `OCC1CCC2(CC1)CN(Cc1ccsc1)Cc1ccccc1O2` (configuration not stated) was -50.7%. As to `O=C(C1CC1)N1C[C@H]2CCCN(S(=O)(=O)c3ccc4c(c3)CCC4)[C@H]2C1`, the INHIBITION was -49.4%. As for `CC(NC(=O)NC1CCN(Cc2ccncc2)CC1)c1ccc(F)cc1` (configuration not stated), the INHIBITION is listed as -35.2%. For `Cc1ncccc1CNCC1CCN(CC(O)c2ccccc2)CC1` (configuration not stated), the INHIBITION is given as 31.4%. As for `COc1ccccc1OCCN1CCCCC1Cn1cncn1` (configuration not stated), the INHIBITION is given as -9.63%.

Consider `CN1CCN(Cc2ccc(Cl)cc2)CC1C(=O)O` (configuration not stated), for which the INHIBITION is -94.1%.
